Results: PubChem BioAssay (NCATS)
Inconclusive results are not listed. Values without a mark were called inactive. The call rests on the fitted dose curve; in most records, active means well fitted activation curve with a large enough effect; inconclusive means small, poorly fitted or top-dose-only effect; inactive means flat fitted curve, though single readings scatter.

assay: Primary redox qHTS assay for identification of artifact compounds. (AID 1845223); conditions: Amplex Red/HRP redox cycling with DTT, fluorescence; series mostly up to 53.8 µM; redox activity (% of DA3003): at the top concentration;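 further: 0% = DMSO and 100% = reference compound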
Outline: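 Amplex Red (25 uM) and HRP (250 mU/mL) in HBSS, with compounds for 15 min, then 250 uM DTT for 30 min, room temperature, dark. Fluorescence 525/598 nm read; normalized to DMSO and 10 uM DA3003; Hill fit.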

Compound	redox activity (% of DA3003)
COC(=O)C1=CO[C@@H](O[C@@H]2O[C@H](COC(=O)/C=C/c3cc(OC)c(O)c(OC)c3)[C@@H](O)[C@H](O)[C@H]2O)[C@@H]2C(CO)=CC[C@H]12	-11.5% [at 25.6 µM]
CC(C)C(=O)c1cn(CC(=O)COc2ccc(Oc3ccccc3)cc2)c2ccc(C(=O)O)cc12	11.2%
CC1=CC(=O)OC(C)(CC(C)(O)C(=O)O)C1 (stereo not given)	-15.5%
CO/N=C(/C(=O)N[C@@H]1C(=O)N2C(C(=O)O)=C(CSC(=O)c3ccco3)CS[C@H]12)c1csc(N)n1	10.3%
C=CC(C)(C)C1(CC2NC(=O)C3CCCN3C2=O)C(=O)Nc2cc3c(cc21)C=CC(C)(C)O3 (stereo not given)	5.54% [at 25.6 µM]
O=C(O[C@H]1[C@@H]2C=CO[C@@H](O[C@@H]3O[C@H](CO)[C@@H](O)[C@H](O)[C@H]3O)[C@@H]2[C@@]2(CO)O[C@@H]12)c1ccc(O)cc1	-16.8% [at 25.6 µM]
NC1CCC(N[C@@H]2C[C@H]2c2ccccc2)CC1 (stereo not given in full)	-3.18%
N[C@@H](CC(=O)N1CCn2c(nnc2C(F)(F)F)C1)Cc1[nH]nc2c(F)c(F)ccc12	-5.03%
CCOC(=O)Nc1nc2ccccc2[nH]1	-0.553%
CC(C)Nc1cc(-c2c[nH]c(C(=O)N[C@H](CO)c3cccc(Cl)c3)c2)c(Cl)cn1	8.22%
C=C1CC2[C@]3(C)C(=C(O)C(=O)[C@@]2(C)[C@]2(C(=O)OC)C(=O)C(C)OC(=O)[C@@]12C)C(C)(C)C(=O)CC3O (stereo not given in full)	-1.52% [at 25.6 µM]
Cc1cccc(-c2[nH]c(CNc3ccccc3F)nc2-c2ccc3ncnn3c2)n1	8.88%
Cn1c(=O)c2nc(/C=C/c3cccc(Cl)c3)n(C)c2n(C)c1=O	0.239% [at 114 µM]
C[C@@H]1C(=O)O[C@H]2CC34[C@H]5C[C@@H](C(C)(C)C)C36[C@@H](OC(=O)[C@@H]6O)O[C@@]4(C(=O)O5)[C@]21O (stereo not given in full)	-16.1% [at 25.6 µM]
C=CC1(C)CC(O)C2(CCC3C(C)(C(=O)O)CCCC3(C)C2=O)C1 (stereo not given)	-8.94%
C=CC1(C)C=C2C(O)CC3C(C)(C(=O)O)CCCC3(C)C2CC1 (stereo not given)	19.9%
C=C1C(=O)OC2CC(C)=C(C(C)CCCO[C@@H]3O[C@H](CO)[C@@H](O)[C@H](O)[C@H]3O)C(O)C12 (stereo not given in full)	-18.4% [at 25.6 µM]
C=CC1(C)CC2=CCC3C(C)(C(=O)O)CCCC3(C)C2CC1OC(C)=O (stereo not given)	2.62%
COC1CCCC/C(C)=C/C2C=C(C)C(C)C3C(CC(C)C)NC(=O)C23C(=O)C1 (stereo not given)	11.3% [at 25.6 µM]
C/C1=C\C[C@H](O[C@@H]2O[C@H](CO)[C@@H](O)[C@H](O)[C@H]2O)/C(C)=C/[C@H]2OC(=O)[C@H](C)[C@@H]2CC1	-2.22% [at 25.6 µM]

Compound	redox activity (% of DA3003)
COC(=O)c1ccc(O[C@@H]2O[C@H](CO)[C@@H](O)[C@H](O)[C@H]2O)c(OC)c1	-10.3%
CC(C)C1=CCC(C)(O)C(OC2OC(CO)C(O)C(O)C2O)C1 (stereo not given)	11.6%
C[C@]12CC[C@@H]3c4ccc(O[C@@H]5O[C@H](C(=O)O)[C@@H](O)[C@H](O)[C@H]5O)cc4CC[C@H]3[C@@H]1CCC2=O	-3.18%
COc1cc(/C=C/CO)ccc1O[C@@H]1O[C@H](CO)[C@@H](O)[C@H](O)[C@H]1O	-2.91%
Cc1ncc([N+](=O)[O-])n1CC(O)CN1CCOCC1 (stereo not given)	-1.33%
COc1cc2c(cc1O)C1(OC)Cc3ccc4c(c3C1N(C)CC2)OCO4 (stereo not given)	-3.01%
C=C1CCC2C(C)(CO[C@@H]3O[C@H](CO)[C@@H](O)[C@H](O)[C@H]3O)C(O)CCC2(C)C1C(=O)CC1=CCOC1=O (stereo not given in full)	-6.42% [at 25.6 µM]
CC1(C)CC2C3=CCC4C5(C)CCC(OC6OC(C(=O)O)C(O)C(O)C6OC6OC(CO)C(O)C(O)C6OC6OC(CO)C(O)C(O)C6O)C(C)(CO)C5CCC4(C)C3(C)CCC2(C)C(OC2OCC(O)C(OC3OC(CO)C(O)C(O)C3O)C2O)C1O (stereo not given)	10.1% [at 11.5 µM]
COc1cc(CC(COC2OC(CO)C(O)C(O)C2O)c2cc(/C=C/CO)cc(OC)c2O)ccc1O (stereo not given)	0.0536% [at 25.6 µM]
O=C(O)C[C@H]1CCC(=O)[C@@H]1C/C=C\CCOC1OC(CO)C(O)C(O)C1O (stereo not given in full)	-0.498%
CC(C)(C)NCC(O)COc1cccc2c1CCCC2=O (stereo not given)	-6.47%
C[C@@H]1O[C@@H](O[C@@H]2[C@@H](O)[C@@H](O)[C@H](O[C@@H]3[C@@H](O)[C@@H](O[C@]4(CO)O[C@H](CO)[C@@H](O)[C@@H]4OC(=O)/C=C/c4ccc(O)cc4)O[C@H](CO)[C@H]3OC(=O)/C=C/c3ccc(O)cc3)O[C@H]2C)[C@H](O)[C@H](O)[C@H]1O	-13.4% [at 11.5 µM]
O=C(/C=C/c1ccc(O)cc1)OCC1=C[C@@H](O)[C@@H]2C=CO[C@@H](O[C@@H]3O[C@H](CO)[C@@H](O)[C@H](O)[C@H]3O)[C@H]12	-0.336% [at 25.6 µM]
C[C@H]1CN(C[C@H](Cc2ccccc2)C(=O)NCC(=O)O)CC[C@@]1(C)c1cccc(O)c1	19%
C=CC(C)(C)C12CC3C(=O)NC(Cc4cnc[nH]4)C(=O)N3C1Nc1ccccc12 (stereo not given)	-2.82%
COc1cc(C2OCC3C(c4ccc(OC5OC(CO)C(O)C(O)C5O)c(OC)c4)OCC23)ccc1O (stereo not given)	-0.501% [at 25.6 µM]
Cc1c(N2C(=O)c3ccc(C(=O)O)cc3C2=O)c(=O)n(-c2ccccc2)n1C	-3.29%
O=C(O)c1n[nH]c2c1C[C@H]1C[C@@H]21	-3.77%
CC(C)c1ccc(CC(=O)N2CCC[C@@H](c3cccc(OC(C)(C)C(=O)O)c3)C2)cc1	22%
CC1(C(=O)O)CCCC2(C)C1CCC13CC(CCC21)C1(CO)OC31 (stereo not given)	3.15%
